# Source: PubChem BioAssay
# HPGD inh: qHTS Assay for Inhibitors of HPGD (15-Hydroxyprostaglandin Dehydrogenase); 150,000 compounds, 4.3% hits; AID 894, 2007; purified HPGD, NADH fluorescence kinetic, PGE2 substrate; Potency, µM, for the others: top-dose activity change, negative = inhibition, most hits filed as inhibitors; 15-hydroxyprostaglandin dehydrogenase [NAD(+)] (Homo sapiens), P15428; note: potency is the fitted concentration of half-maximal effect
#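 NADH formation kinetics: reaction with 30 uM PGE2 and 1 mM NAD+ (final), 20 nM enzyme, Tris-HCl pH 8 with Tween 20, after 15 min compound preincubation at room temperature. Fluorescence change, last versus first of five reads.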
# Lamin A splicing: qHTS Assay for Modulators of Lamin A Splicing; HeLa LMNA splicing GFP/RFP minigene ratio, 48 h; Potency, µM (series often up to 46.1 µM), for the others: top-dose ratio change, negative = inhibition, most hits filed as inhibitors; 200,000 compounds, 0.01% hits; active = well fitted inhibition curve with a large enough effect in the signal ratio, with a control signal flat, not every such curve was filed as active; inconclusive = small, poorly fitted or top-dose-only effect, or effect the other way, or a change in a side signal; the % refers to the signal ratio; note: potency is the fitted concentration of half-maximal effect
#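 S3 HeLa cells stably expressing lamin A-EGFP splicing minigene plus DsRed2, 600 cells/well, 48 h compound exposure at 37C. Laser-scanning cytometry; analysed as GFP (500-530 nm)/RFP (575-640 nm) total intensity ratio; 0.5% DMSO vehicle.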
# PNC assembly inh: High Content Assay for Compounds that inhibit the Assembly of the Perinucleolar Compartment; AID 2417, 2010; PC3M PTB-GFP, PNC prevalence imaging, 16 h; hits give low values; 140,000 compounds, 3.1% hits; activity change (PNC), negative = inhibition, % at 10 µM;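 active = readout at or below -70, meaning at least 70% loss of cells showing the perinucleolar compartment, a nuclear body marking cancer cells; inconclusive = readout between -30 and a set limit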;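 note: plate controls were DMSO wells for no effect and camptothecin positive control wells for full effect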
#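 Compounds are pinned in duplicate onto adhered PC3M cells stably expressing GFP-tagged PTB and incubated 16 h at 37 C. Cells are then fixed, nuclei stained with Hoechst, and PNC-positive cells counted.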
# ALDH1A1 block: qHTS Assay for Inhibitors of Aldehyde Dehydrogenase 1 (ALDH1A1) | 220,000 compounds, 7.3% hits | Purified ALDH1A1, NADH fluorescence, propionaldehyde substrate | Aldehyde dehydrogenase 1A1 (Homo sapiens), P00352 | Potency, µM (doses to about 75.3 µM), for inactives: at the top dose activity, negative = inhibition, most hits filed as inhibitors;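 note: potency is the fitted concentration of half-maximal effect; plate controls were no enzyme wells and a reference inhibitor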
# Target sequence (P00352 whole entry, looked up): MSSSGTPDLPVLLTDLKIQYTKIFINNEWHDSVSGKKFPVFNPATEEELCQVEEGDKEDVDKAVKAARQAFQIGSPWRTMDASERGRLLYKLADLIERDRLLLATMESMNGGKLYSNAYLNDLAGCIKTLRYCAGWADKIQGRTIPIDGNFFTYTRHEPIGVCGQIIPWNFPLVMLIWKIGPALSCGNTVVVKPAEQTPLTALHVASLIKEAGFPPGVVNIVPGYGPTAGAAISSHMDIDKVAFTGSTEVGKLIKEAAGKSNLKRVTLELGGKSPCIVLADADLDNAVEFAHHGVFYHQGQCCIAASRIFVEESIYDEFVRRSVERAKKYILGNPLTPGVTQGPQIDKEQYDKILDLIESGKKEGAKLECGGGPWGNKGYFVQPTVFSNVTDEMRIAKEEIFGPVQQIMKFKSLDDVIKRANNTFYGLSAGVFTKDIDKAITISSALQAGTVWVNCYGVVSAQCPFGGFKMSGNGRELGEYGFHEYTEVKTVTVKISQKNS
# 12-hLO inh: qHTS Assay for Inhibitors of 12-hLO (12-human lipoxygenase). Polyunsaturated fatty acid lipoxygenase ALOX12 (Homo sapiens), P18054. purified 12-hLO, xylenol orange hydroperoxide absorbance. Potency, µM (highest dose often 57.1 µM), for inactives: top-dose activity change, negative = inhibition, usual class: inhibitors. 150,000 compounds, 0.12% hits. AID 1452, 2008; active = well fitted inhibition curve with a large enough effect; inconclusive = small, poorly fitted or top-dose-only effect; note: potency is the fitted concentration of half-maximal effect; nearly all actives have a fitted effect of over 55% in size
#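 Xylenol orange chromogenic assay: hydroperoxide from 12hLO oxidises Fe(II), giving red-shifted Fe(III)-XO absorbance. Conditions: 150 nM enzyme, 40 uM arachidonic acid, 25 mM Hepes pH 7.0, 0.01% Triton X-100, 30 min, room temperature.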
# Numbers without * were called inactive; ? = inconclusive; · = not tested or not shown; [ ] = remark or other dose. Rows were chosen to be rich in hits. Some 10% of all compounds tested hit in one or more screens of this group. Unless noted, calls come from the whole dose curve; as a rule, active = well fitted inhibition curve with a large enough effect (not every such curve was filed as active); inconclusive = small, poorly fitted or top-dose-only effect, or another doubt; inactive = no such curve, though single readings can be large or run the other way. Unless noted, % is set by controls: 0 for no effect and ±100 for the full control effect.
SMILES,HPGD inh,Lamin A splicing,PNC assembly inh,ALDH1A1 block,12-hLO inh
COC(=O)[C@@]1(Cc2ccccc2)[C@H]2c3cc(C(=O)N(C)C)n(C[C@H](O)CO)c3C[C@H]2CN1C(=O)c1ccccc1,-7%,·,·,-2%,4%
O=C(c1ccco1)N1CCC2(CC1)CN(c1ccccc1)C2,-8%,·,·,14µM*,-5%
Cc1nn(-c2ccccc2)c(Cl)c1C(=O)Nc1nnc(C2CCCC2)s1,-19%,?,-85*,2.8µM*,-6%
COC(=O)c1cccc(-c2ccc(/C=N/N3C(=O)C4C5C=CC(C6CC56)C4C3=O)o2)c1 (configuration not stated),·,?,·,14µM*,·
N#C/C(=C1/CCCCCN1)c1nc2ccccc2[nH]1,-26%,0%,-18,8.9µM*,-3%
CCOc1ccc(/C(O)=C2\C(=O)C(=O)N(CCN(C)C)C2c2cccc(OC)c2OC)cc1Cl (configuration not stated),-15%,-4%,?,?,4%
Clc1ccccc1-c1nn2c(-c3ccncc3)nnc2s1,11µM*,-3%,4,11µM*,2%
CCCCCCOc1ccc(C(CC(=O)O)C(N)=O)cc1 (configuration not stated),-8%,10%,-104*,2%,0%
CC(C)(CCl)C(=O)Nc1ccc(C(F)(F)F)cc1,·,?,·,10%,·
CCN1C(=O)c2ccccc2S(=O)c2ccc(C(=O)N3CCN(C(=O)c4ccco4)CC3)cc21 (configuration not stated),-6%,-10%,?,8.9µM*,2%
Cc1[nH]n(-c2ccccc2)c(=O)c1N=Nc1cccc(S(=O)(=O)N2CCOCC2)c1,·,-5%,-28,-10%,-5%
CCCCCCCC[n+]1c(C)n(-c2ccccc2)c2ccc(NC(C)=O)cc21,·,-22%[46 µM],·,-2%,·
Cn1cc(Br)c(C(=O)NC2C3CC4CC(C3)CC2C4)n1 (configuration not stated),16µM*,?,273,-1%,1%
CC1(C)CC(=O)C(C=NCCN2CCN(CCCCS(=O)(=O)O)CC2)=C(O)C1,-5%,1%,?,1%,3%
Cc1ccc(-n2[nH]c(C)c(/C=N/c3ccccn3)c2=O)cc1,-14%,5%,-27,-8%,5%
CC(C)c1ccccc1OCCCCCNCCO,-22%,?,-6,18µM*,3%
O=C(NC(=S)Nc1ccccc1N1CCCCC1)c1ccccc1,·,?,·,19µM*,·
Cc1nnc(SCC(=O)N2CC(=O)Nc3ccccc32)s1,·,·,·,-1%,·
CCCCSc1nc(O)c(C2OC(=O)c3c2ccc(OC)c3OC)c(=O)n1C (configuration not stated),-5%,13%,-3,-3%,-4%
CCN(CC)CCNC(=O)CCn1c(=S)[nH]c2cc3c(cc2c1=O)OCO3,-15%,-7%,-1,17%,1%
Cc1ccc(S(=O)(=O)N/N=C2/CC(c3ccccc3)Oc3ccccc32)cc1[N+](=O)[O-] (configuration not stated),-29%,-15%,16,7.1µM*,-4%
Cc1cc(C(=O)Cn2ncc(Cl)c(Cl)c2=O)c(C)n1CC(F)(F)F,-1%,?,-23,?,1%
CSc1nc(N)c2ncn([C@@H]3O[C@H](COP(=O)(O)OP(=O)(O)O)[C@H](O)[C@H]3O)c2n1,-7%,?,·,6%,·
CO/N=C(\C)CCN1CCCCc2nc(C)c(C)cc21,·,·,·,10%[13.5 µM],·
COc1ccc(N(C)C(=O)CCS(=O)(=O)c2cccc3nonc23)c(OC)c1,-5%,-2%,22,13µM*,5%
CCOC(=O)CNC(=O)CSc1nc(N)cc(N)n1,-4%,-1%,-22,9%,0%
Nc1ccc2c(c1)C(=O)N(CC1CCCO1)C2=O (configuration not stated),-5%,-7%,27,8.9µM*,8%
